# Most compounds without a hit are left out; they make up all but 2.6% or so of the library.
# HSP90 inh – blocks HSP90-mediated luciferase refolding in reticulocyte lysate | Rabbit reticulocyte lysate, luciferase refolding luminescence, 3 h | inhibition, % at 5.6 µM | 0.91% of 290,000 active | AID 1789;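 active = inhibition above the screen-wide mean plus 3 SD, computed separately per campaign, cut at about 16% in these data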;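 note: inhibitors lower the luminescence because luciferase stays unfolded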
# TROY NFkB inh – blocks TROY-dependent signaling in reporter cells; inhibition, % at 10 µM; 0.98% of 360,000 active; Q293 LMP1-TROYcd NF-kB luciferase reporter, 4 h;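 active = compounds whose plate-normalised and pattern-corrected inhibition of the luciferase reporter signal at the single screening dose is 50% or more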
# aDG glyco act – increases alpha dystroglycan glycosylation | Pro5-aDG cells, alpha-DG glycosylation AlphaScreen (IIH6); 0% Pro5, 100% B10-LARGE cell signal | activation, % at 10 µM | 0.22% of 360,000 active;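 active = activation of at least 8% versus controls, or a plate z-score of at least 8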;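 note: Pro5 are CHO cells carrying HIG-tagged alpha-DG that lacks glycosylation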
# TWEAK Fn14 block – inhibitors of TWEAK-Fn14 interaction signaling; inhibition, % at 10 µM; 2% of 360,000 active; TWEAK-stimulated Fn14 reporter cells, luciferase luminescence, 8 h; in the data active = inhibition above about 50%
# LGR2 antag – Drosophila LGR2 receptor signaling inhibition; HEK293 LGR2, CRE-luciferase, bursicon-stimulated, 4 h; inhibition, % at 9.99 µM; 0.35% of 380,000 active;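 active = drop in luminescence signal, shown as inhibition above about 50% in the replicate tests, limit read from the data, passing the limit was not always enough; inconclusive = probably only some replicates passing the limit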;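 note: agonist challenge used bursicon conditioned medium at about half maximal strength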
# EBV LMP1 NFkB – Epstein-Barr LMP1 NF-kappaB reporter inhibition; LMP1-induced NF-kappaB luciferase reporter cells, luminescence; inhibition, % at 12.5 µM; 0.69% of 350,000 active; AID 504558; in the data active = inhibition above about 41%; inconclusive = no clear call, values can overlap the other calls
# A number is an active result; 0 = inactive; ? = inconclusive; - = not tested or not shown.
SMILES,HSP90 inh,TROY NFkB inh,aDG glyco act,TWEAK Fn14 block,LGR2 antag,EBV LMP1 NFkB
CC(C)(C)OC(=O)N/N=C\c1ccc([N+](=O)[O-])s1,0,66,0,91,0,0
Cc1onc(-c2ccccc2)c1C(=O)OCC(=O)Nc1ccc(OC(F)(F)F)cc1,-,52,0,0,0,0
Cn1cccc1C(=O)OCC(=O)Nc1ccc2c(c1)CCC2,0,0,0,0,-,0
CC(C)(C)c1ccc(OCCOc2ccc(C(C)(C)C)cc2NC=O)c(NC=O)c1,0,51,0,0,0,0
CCCCN(Cc1cc2cc(OC)ccc2[nH]c1=O)S(=O)(=O)c1ccc(C)cc1,0,0,0,52,0,0
Cc1cc(C)n(-c2nc3sc4c(c3c(=O)[nH]2)CCCC4)n1,0,-,-,-,-,-
COc1ccc(-c2cc(C(F)(F)F)nc(S(=O)(=O)CCCC(=O)Nc3cccnc3Cl)n2)cc1OC,0,0,0,93.8,?,0
Cc1ccccc1CC(=O)NCc1cccnc1,0,0,0,0,0,66.8
COc1cccc(C(=O)Nc2nc3ccccc3s2)c1,0,0,0,0,0,0
Cc1noc(C)c1NC(=O)Nc1ccc2c(c1)CC(=O)N([C@@H](C)CO)C[C@@H](C)[C@@H](CN(C)S(=O)(=O)c1cccs1)O2,-,-,-,-,0,-
C[C@H](NC(=O)c1[nH]cnc1C(=O)Nc1ccc(CNC(=O)OC(C)(C)C)cc1)C(=O)OCc1ccccc1,-,74,0,52,0,0
COc1ccc(/C(CC2OC(=O)c3ccccc32)=N\NC(N)=O)cc1 (stereo not drawn),0,0,0,0,0,65
NC(=O)NC(=O)CSc1nc2sc(-c3ccccc3)cc2c(=O)n1-c1ccccc1,0,0,0,58,0,0
CC(=O)Nc1ccc(Oc2sc(C(=O)c3ccccc3)c(N)c2C#N)cc1,0,0,0,53,-,0
O=C(NC(NCc1ccccc1)C(Cl)(Cl)Cl)c1cccnc1 (stereo not drawn),0,0,0,0,-,0
CC(C)(C)OC(=O)NCCCCCNC(=O)c1nc[nH]c1C(=O)NCC(=O)OCc1ccccc1,-,0,0,0,85,0
Cc1ccc(S(=O)(=O)N(C)C[C@@H]2OCCCC[C@H](C)Oc3ccc(NC(=O)Nc4c(C)noc4C)cc3C(=O)N([C@H](C)CO)C[C@@H]2C)cc1,-,-,-,-,0,-
CCc1ccc(-n2c(SCC(=O)Nc3cc(C)[nH]n3)nc3[nH]ncc3c2=O)cc1,0,-,0,98,-,0
O=C1/C(=C/c2ccc(O)c([N+](=O)[O-])c2)SC(=S)N1Cc1ccccc1,0,0,0,60,0,0
CN1[C@@H]2c3ccc(-c4ccc(F)cc4)c(=O)n3C[C@H]1[C@H](CO)[C@H]2C(=O)N1CCCCC1,-,-,-,-,0,-
CCOC(=O)c1ccccc1Nc1cn(C(C)=O)c2ccccc12,0,0,0,0,0,0
C[C@@H]1CN([C@H](C)CO)C(=O)c2cc(NS(=O)(=O)c3ccc(Cl)cc3)ccc2O[C@H]1CN(C)Cc1ccc(-c2ccccc2)cc1,-,-,-,-,0,-
C[C@@H]1CN([C@H](C)CO)S(=O)(=O)c2ccc(/C=C/c3ccccc3)cc2O[C@H]1CN(C)C(=O)CN1CCOCC1,-,-,-,-,0,-
O=C(N/N=C/c1ccccn1)c1[nH]c2ccc([N+](=O)[O-])cc2c1-c1ccccc1,0,54,0,0,0,0
CC(C)(C#N)Cc1cc(CC(C)(C)C#N)cc(C(C)(C)C)c1,0,0,0,0,0,0
SMILES,HSP90 inh,TROY NFkB inh,aDG glyco act,TWEAK Fn14 block,LGR2 antag,EBV LMP1 NFkB
N#Cc1ccccc1OCCn1cncn1,0,0,0,0,0,0
C[C@@H]1CN([C@@H](C)CO)C(=O)c2cc(C#Cc3cccc(F)c3)cnc2O[C@@H]1CN(C)C(=O)C1CCC1,-,-,-,-,0,-
Cc1ccc(NC(=O)/C(Cl)=C\c2ccccc2)cc1,-,0,0,0,0,0
C[C@@]12C(=O)N(Cc3ccccc3)CC(=O)N1[C@H](/C=C/c1ccccc1)[C@@H]1C(=O)N(c3ccccc3)C(=O)[C@@H]12,0,-,-,-,-,82
Cc1ccc(OCCNC(=O)c2cccc(S(=O)(=O)NCc3ccccc3)c2)cc1,-,67.0,0,0,0,0
O=C(NCCC1=CCCCC1)C1CC(=O)N(Cc2ccccc2)C1 (stereo not drawn),0,0,0,95,0,0
CCOc1ccc(NC(=S)Nc2cccc3ccccc23)cc1,0,0,0,68,0,0
COc1cccc(NC(=O)N2CCc3nc(NCc4cccc(Oc5ccccc5)c4)ncc3C2)c1,-,0,0,54.3,-,-
CCc1ccccc1-n1c(SCC(=O)Nc2ccc3c(c2)OCCO3)nc2[nH]ncc2c1=O,0,80,0,88,0,0
COc1ccc(CCNC(=O)Cc2ccc(Cl)cc2)cc1OC,0,0,0,0,0,0
C[C@@H]1CN([C@@H](C)CO)C(=O)c2c(c3ccccc3n2C)-c2ccccc2CO[C@@H]1CN(C)C(=O)Nc1ccc2c(c1)OCO2,-,-,-,-,0,-
CN(C)C(=O)CSc1cnc2ccccc2n1,0,0,0,0,0,0
CC(=O)N(C)C[C@@H]1Oc2cc(C#CCC(C)C)ccc2S(=O)(=O)N([C@@H](C)CO)C[C@H]1C,-,-,-,-,0,-
Cc1ccccc1Nc1nnc(SCC(=O)c2c(N)n(C)c(=O)n(C)c2=O)s1,0,0,0,0,0,0
Cc1cc(C(=O)CN2C(=O)c3ccccc3C2=O)c(C)n1Cc1cccs1,0,0,0,83,0,50
O=C(NC1CCCCC1)[C@H]1[C@H](CO)[C@H]2Cn3c(ccc(-c4ccccc4)c3=O)[C@@H]1N2,-,-,-,-,0,-
COc1ccc(C(=O)Nc2c(-c3ccccc3)nc3ccccn23)c(OC)c1,0,0,0,56,0,0
CN1C2=CC=CC=CC2=[N+](C)C12C=CC(=[N+]([O-])[O-])C=C2[N+](=O)[O-] (stereo not drawn),0,0,0,0,0,0
COc1ccc(C(=O)N2C[C@H]3[C@@H](c4ccccc42)[C@@H](CO)N3Cc2ccc3c(c2)OCO3)cc1,-,-,-,-,0,-
COc1cccc(OC)c1C(=O)NNC(=O)c1cccc(COc2ccc3c(c2)CCC3)c1,0,0,0,0,-,0
CC(C)(C)OC(=O)N1CCC(C(=O)Nc2ccc(C(=O)NCCc3ccccc3)cc2)CC1,-,0,0,54,0,0
CCOc1ccc(Br)cc1C1C(C(=O)OC)=C(N)Oc2cc(N(C)C)ccc21 (stereo not drawn),0,0,0,53,-,0
COc1ccc(-c2nc(-c3cccc(C)c3)no2)cc1OC,0,0,0,0,-,0
COc1ccc2c3c([nH]c2c1)[C@H](CO)N(C(C)=O)CC31CN(C(=O)Nc2ccc(F)cc2)C1,-,-,-,-,0,-
OCC(CCc1c[nH]c2ccccc12)c1c[nH]c2ccccc12 (stereo not drawn),-,-,-,-,0,-
C[C@@H]1CN([C@@H](C)CO)C(=O)c2cc(NC(=O)C3CCCCC3)ccc2O[C@@H](C)CCCCO[C@@H]1CN(C)S(=O)(=O)c1ccc(Cl)cc1,-,-,-,-,0,-
Cc1cc(NC(=O)CCCS(=O)(=O)c2nc(-c3cccs3)cc(C(F)(F)F)n2)no1,0,66.4,0,60.0,0,0

# Assay outcomes as filed in PubChem BioAssay.
